Source: PubChem BioAssay (University of Kansas High Throughput Screening Laboratory)
Pf apPOL block: Pf-apPOL DNA polymerase inhibition | Recombinant Pf-apPOL, molecular beacon fluorescence, 1.5 h | inhibition, % at 10 µM | 210,000 compounds, 0.25% hits | AID 1794808
mHTT-CaM PPI inh: mHTT-calmodulin interaction abrogation. AlphaScreen His-mHTT/GST-CaM binding, luminescence. inhibition, % at 15 µM. 190,000 compounds, 3.6% hits. AID 1671202;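 further: 0% = both proteins with DMSO and 100% = one protein alone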
An asterisk follows results filed as active; . = no result shown; ! = not confirmed by another sample. The full list was thinned out, with hits kept by preference. No stated cut-off is given here; in the data, active means inhibition above about 50%; inactive means the rest.

SMILES | Pf apPOL block | mHTT-CaM PPI inh
O=C(NCc1ccco1)N1CCC2(CC1)Nc1cc(F)ccc1-n1cccc12 | 3 | 47
COc1ccc(Cl)cc1S(=O)(=O)n1nnc2ccccc21 | -1 | 18
N#C/C(=C\c1cccc(F)c1)c1nc2ccccc2[nH]1 | -4 | 100*
CCOC(=O)c1cnc2nc(C)ccc2c1Nc1cc(F)ccc1Cl | 0 | 42
COc1ccc([C@H]2C[C@H](O)[C@@H](n3cc(C4CC4)nn3)CN2Cc2cccs2)cc1 | 2 | 94*
COCC(=O)N1CCc2c(c(C(=O)NCc3ccc(F)cc3)nn2C)C1 | -9 | -2
Cc1cc(OC(=O)C2CC2)cc2c1C(=O)C(=Cc1cccnc1)O2 | -2 | -3
O=C(Nc1ccc(F)c(F)c1)c1ccc(N2CC3CC(C2)c2cccc(=O)n2C3)c([N+](=O)[O-])c1 (stereo unspecified) | -5 | 22
Cc1cccc(CN2CCc3nc(N4CCCC4)ncc3C2)c1 | 8 | 84*
COc1ccc2nc(NS(=O)(=O)c3ccc(Cl)cc3)sc2c1 | -3 | 2
Cc1nc2ccccc2n1C(=O)c1ccc(F)cc1 | -6 | -7
Cn1c(=O)[nH]c(=O)c2c1nc(SCC(O)CO)n2CC(N)=O (stereo unspecified) | 65* | -3
CC1=NN(c2ccccc2)C(=O)C1N=Nc1ccc([N+](=O)[O-])cc1 (stereo unspecified) | -4 | .
CCOc1ccccc1NC(=O)N1CC(CC)Oc2ccccc21 (stereo unspecified) | -4 | -49
COc1ccc(CN(CCC(c2ccc3c(c2)OCO3)c2ccccc2OC)C(C)=O)cc1 (stereo unspecified) | 2 | 53*
CN(C)c1ccc(C2(c3ccc(N(C)C)cc3)OC(=O)c3ccccc32)cc1 | 1 | 86*
Cc1[nH]c2ccccc2c1-c1csc(-c2ccncc2)n1 | 0 | 70*!
CN1/C(=C/c2cccc[n+]2CCO)Sc2ccccc21 | -1 | 8
CN1CCN(C(=O)c2cnc(-c3ccccc3)nc2N2CCSCC2)CC1 | -10 | 97*
CCC(=O)N1CCc2cc(OC)c(OC)cc2C1COc1ccc(OC)cc1 (stereo unspecified) | 2 | 2
c1ccc(CN2CCCC(c3nc(-c4cccnc4)n[nH]3)C2)nc1 (stereo unspecified) | -23 | 99*
COc1ccc(C(=O)Nc2nnc(C3CC(=O)N(c4ccc(Cl)cc4)C3)o2)cc1OC (stereo unspecified) | -3 | 76*
COc1ccc(C(=O)Nc2nc(CC(=O)NCc3cccs3)cs2)cc1 | -1 | 1
COc1cccc(CC(=O)Nc2ccn(-c3ccc(C#N)cc3)n2)c1 | 0 | 15
COc1ccc(-c2csc(Nc3cc(C)ccn3)n2)cc1OC | 2 | 47
SMILES | Pf apPOL block | mHTT-CaM PPI inh
CCOc1nnc(-c2ccc(C)cc2)c2ccccc12 | 3 | -11
Cc1ccccc1C(=O)Nc1cccc(N=Cc2cc(Cl)cc([N+](=O)[O-])c2O)c1 | 2 | 49
Cc1ccc(-n2cnc3cc(C(=O)NCCN4CCOCC4)ccc32)cc1Cl | 26 | 23
COc1cc([N+](=O)[O-])ccc1-c1ccc(C(=O)Nc2cccnc2)o1 | 0 | 61*
O=C1c2ccccc2C(=O)c2cc(S(=O)(=O)Nc3ccccc3F)ccc21 | -2 | 26
CCCCC[C@@H](C)N1C[C@H](COCc2ccccc2)Oc2cc(N3CC[C@H](O)C3)ccc2S1(=O)=O | -10 | 78*
CC(=O)Nc1cc(C(=O)N2CCN(c3cc(C)ccc3C)CC2)c2ccc(C)nc2c1 | -16 | 100*
O=C(CSc1ccccn1)Nc1ncc(Br)cc1Br | 1 | 2
O=C(NCc1ccc(N2CCCCCC2)nc1)c1ccc(F)c(F)c1 | -2 | 10
Cc1cc(C(=O)Nc2cccc(-c3nc4ccccc4s3)c2)on1 | 54* | -2
Cc1ccc(C(=O)Nc2cc(-c3ccccn3)no2)cc1C | -1 | 7
c1ccc(CNc2nc(-c3ccccc3)[n+](-c3ccccc3)s2)cc1 | -6 | 84*
O=C1c2ccccc2-c2onc3c(N4CCOCC4)cc(N4CCOCC4)c1c23 | -3 | 39
O=C(NCc1cc(F)ccc1F)C1CCCN(c2cnn(Cc3ccccc3)c(=O)c2)C1 (stereo unspecified) | -3 | 3
O=C(Nc1ccccc1F)C(NS(=O)(=O)c1cccs1)c1ccccc1 (stereo unspecified) | -5 | 3
CCn1ccc2oc(C)c(C(=O)N3CCN(c4cccc(Cl)c4)CC3)c2c1=O | 3 | 94*
COc1ccc(C2=NC3(CCCCCC3)N(CC(=O)Nc3cccc(C)c3)C2=O)cc1 | -5 | 1
O=C(Cn1cnc([N+](=O)[O-])n1)Nc1cc(Oc2cccnc2)cc([N+](=O)[O-])c1 | 2 | 6
O=[N+]([O-])c1ccc(CSc2nnc(-c3ccncc3)n2Cc2ccccc2)cc1 | -2 | 10
c1ccc(-c2nc(-c3ccccn3)nc(-c3ccccn3)n2)nc1 | . | 19
O=C(NCc1ccncc1)C1CCc2sc(C(=O)N3CCOCC3)cc2C1 (stereo unspecified) | 0 | 2
N#CC1=C(N)C(C#N)(C#N)C(c2cccc(Oc3ccccc3)c2)C2CCCC=C12 (stereo unspecified) | 4 | 50*
O=[N+]([O-])c1c(-c2cnoc2)n[nH]c1-c1cnoc1 | . | 0
O=C(Nc1c2c(nn1-c1ccc([N+](=O)[O-])cc1)CSC2)c1ccc(Cl)c([N+](=O)[O-])c1 | -5 | 56*
COc1ccc(CNc2nc(-c3ccc(C)cc3)nnc2C)cc1 | 2 | 5
SMILES | Pf apPOL block | mHTT-CaM PPI inh
Cc1occc1C(=O)NCCc1ccccc1 | 6 | 0
CCNC(=O)C1CCN(c2nc3ccc(-c4ccc(OC)cc4)nc3s2)CC1 | 7 | 62*
Cc1ccc(C2Nc3ccccc3NC3=C2C(=O)CC(c2ccccc2F)C3)cc1 (stereo unspecified) | -4 | 39
Cc1ccccc1C(=O)N1CCC(c2noc(N)c2C(C)C)CC1 | 1 | 8
Nc1sc2c(c1-c1nn[nH]n1)CCCC2 | . | 90*
CC(C)(C)N1C(=O)NC(=O)/C(=C\c2cn(Cc3ccccc3)c3ccccc23)C1=O | 2 | 4
Cc1ccc2ccccc2c1C[N+](C)(C)CC#Cc1ccccc1 | . | 77*
COc1ccccc1-n1nc(C(=O)N2CCCC2)c2ccccc2c1=O | -3 | -5
CC(C)CC1NC2(CCN(C(=O)c3cccs3)CC2)N(C2CC2)C1=O (stereo unspecified) | -3 | -2
Cc1ccc(-n2nc(C)c3c2OC(N)=C(C#N)C3c2ccccc2[N+](=O)[O-])cc1 (stereo unspecified) | -3 | 9
CCOc1ccccc1CNC(=O)c1cc(NC(C)=O)cc2nc(C)ccc12 | 5 | 40
O=C(C1CCCC1)N1CCC(c2noc(-c3ccccc3)n2)CC1 | -2 | -16
COc1ccc(OC)c(Nc2ncc3c(n2)CCN(CCc2ccccc2)C3)c1 | -3 | 59*
O=C1NC(=O)N(c2cccc(C(F)(F)F)c2)C(=O)/C1=C/c1ccc(O)cc1 | 0 | 52*
O=[N+]([O-])c1ccc(S(=O)(=O)n2cccn2)cc1 | 13 | 8
COc1cc(C2C3=C(CC(C)(C)CC3=O)NC3=C2C(=O)c2ccccc23)cc(OC)c1OC (stereo unspecified) | -1 | 61*
CN(C)c1ccc(C2NC(=O)c3c(sc4c3CCCC4)N2)cc1 (stereo unspecified) | 12 | 26
O=C(NCc1ccccc1)c1cc2n(n1)CCCC2 | -3 | -3
